Compounds without any hit were thinned out: in the full panel of roughly 79,000, 15% have a hit. Active and inactive are the calls of the source. No stated cut-off is given here; in the data, active means growth inhibition above about 70%; inactive means the rest.
Test: NCI Yeast Anticancer Drug Screen. Data for the sgs1 mgt1 strain (AID 161);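 further: 0% = growth of cultures given vehicle only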
Details: S. cerevisiae sgs1 mgt1 strain, at 50.0 µM, stronger effect = higher value
How it was run: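 Read-out: growth inhibition vs vehicle controls. Cells: mutant yeast strain deficient in DNA damage repair.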

SMILES	growth inhibition
Fc1ccc(-c2ccc(Br)cc2)cc1	2.05% (inactive)
CCNC(=O)CCN(C(=O)O)S(=O)(=O)c1ccc(NC(=O)c2ccccc2)cc1	-2.55% (inactive)
COc1cc(NCc2c(O)ccc3ccccc23)c2ncccc2c1	13.1% (inactive)
O=C(CS(=O)(=O)Cc1ccccc1)N1CCOCC1	-6.55% (inactive)
O=C(/C=C/c1ccc(O)cc1)c1cc(O)cc(O)c1	2% (inactive)
CNC(=O)/C(=C\c1ccccc1)NC(C)=O	6% (inactive)
c1ccc(SCc2ccc3c(c2)OCO3)cc1	18.2% (inactive)
CNc1ccc(C(=O)O)cc1C(F)(F)F	-6% (inactive)
O=c1[nH]cnc2c1ncn2C1CCC(CO)O1 (stereo not drawn)	11.3% (inactive)
CC(C)C1=CC2=CCC3C(C)(COC(=O)CSC(C)(C)C)CCCC3(C)C2CC1 (stereo not drawn)	31.6% (inactive)
N#CC(CC(=O)c1ccccc1)c1ccccc1Cl (stereo not drawn)	31.3% (inactive)
c1ccc(C2=NCCc3cc4c(cc32)OCO4)cc1	7.8% (inactive)
COc1ccc(CC(N)C(=O)N2CCCCC2)cc1 (stereo not drawn)	13.2% (inactive)
COc1cc(-c2nnc3n2NC=C(C(=O)O)S3)cc(OC)c1OC	-10.9% (inactive)
CC(=O)O[C@]12CCCCCC1C1(O)C(O)CCCC[C@H]12 (stereo partly drawn)	-21.2% (inactive)
COC(=O)c1ccccc1C1CN=NC12Cc1c(C)ccc(C)c1C2=O (stereo not drawn)	16.9% (inactive)
CC/C=N/Nc1cn[nH]c(=O)c1Cl	9.85% (inactive)
C=C1C(=O)OC2CCC3OC(C)(C)OC3C12 (stereo not drawn)	15.4% (inactive)
CCC1N=C(N)N=C(N)N1c1ccc(Cl)c(Cl)c1 (stereo not drawn)	9.25% (inactive)
CCCCn1c2nc(=O)n(C)c(=O)c-2cc2ccccc21	22.6% (inactive)
COc1ccc([N+](=O)[O-])c(C(OC(C)=O)OC(C)=O)c1OC(C)=O	20.2% (inactive)
CCCCCCCCCCC1SCC(=O)N1c1nncs1 (stereo not drawn)	16.6% (inactive)
CC(=O)Nc1nc2ncc(CN(C(C)=O)c3ccc(C(=O)O)cc3)nc2c(=O)[nH]1	-38.1% (inactive)

Test: NCI Yeast Anticancer Drug Screen. Data for the cln2 rad14 strain (AID 165);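 further: 0% = growth equal to vehicle treated cultures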
Details: S. cerevisiae cln2 rad14 strain, at 50.0 µM, stronger effect = higher value
How it was run: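 Compounds are applied to the cln2 rad14 yeast strain, and growth is then compared with that of vehicle-treated cultures to give inhibition.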

SMILES	growth inhibition
CSc1nc(=O)cc(N)n1C	-23.7% (inactive)
CCOC(=O)C(NC(=O)Cc1ccccc1)C(=O)OCC	10.8% (inactive)
COc1ccc(C(=O)C(CN(C)C)CN(C)C)cc1OC	-5.9% (inactive)
CS(=O)(=O)/C=C/c1ccccc1	1.8% (inactive)
Clc1ccc2sc3c(c2c1)CCNC3	-31.4% (inactive)
CCS(=O)(=O)c1ccc(NC(=O)OC2CCCCCC2)cc1	-1.25% (inactive)
CC(C)c1ccc(C(O)C2CC2)cc1 (stereo not drawn)	3.05% (inactive)
Nc1ccc(C(=O)CC(=O)c2cccc([N+](=O)[O-])c2)cc1	21.5% (inactive)
CC(C)(Cc1ccc(Cl)cc1)NC(N)=O	3.1% (inactive)
CSc1ccc(NC(=O)Nc2ccc(Cl)cc2C(=O)c2ccccc2)cc1	98% (active)
Cc1nc2c(cc1C(=O)N/N=C/c1ccc([N+](=O)[O-])cc1)c(=O)n(C)c(=O)n2C	-5.75% (inactive)
CC#Cc1c(C#CC)c(OC)c2c(c1OC)C(=O)c1ccccc1C2=O	3.3% (inactive)
CN(C)c1ccc(/C=N\NC(=S)Nc2ccc3cn[nH]c3c2)cc1	8.1% (inactive)
CNc1nc2c(s1)c1c(O)c3c(O)c(C)c4c(c32)C(=O)C(C)(O/C=C/C(OC)C(C)C(OC(C)=O)C(C)C(O)C(C)C(O)C(C)/C=C/C=C(/C)C(=O)N1)O4 (stereo not drawn)	9.7% (inactive)
Nc1nc2ccc([N+](=O)[O-])cc2s1	-18.4% (inactive)
O=S(Nc1ccc(Br)cc1)c1ccccc1 (stereo not drawn)	-8.2% (inactive)
O=C(CNC(=O)C(CO)NC(=O)OCc1ccccc1)OCc1ccccc1 (stereo not drawn)	4.1% (inactive)
Fc1ccc(-c2ccc(Br)cc2)cc1	-44% (inactive)
CCNC(=O)CCN(C(=O)O)S(=O)(=O)c1ccc(NC(=O)c2ccccc2)cc1	0.25% (inactive)
COc1cc(NCc2c(O)ccc3ccccc23)c2ncccc2c1	-11.2% (inactive)
O=C(CS(=O)(=O)Cc1ccccc1)N1CCOCC1	-3.8% (inactive)
O=C(/C=C/c1ccc(O)cc1)c1cc(O)cc(O)c1	-8.95% (inactive)
CNC(=O)/C(=C\c1ccccc1)NC(C)=O	-54.7% (inactive)
c1ccc(SCc2ccc3c(c2)OCO3)cc1	9.25% (inactive)
CNc1ccc(C(=O)O)cc1C(F)(F)F	0.65% (inactive)

— PubChem BioAssay (NCI)
